Consider 28 compounds from PubChem BioAssay (NCATS).

Results filed as inconclusive are left out. Unmarked numbers belong to inactive results. Calls of active or inactive are those of the source. The call rests on the fitted dose curve; in most records, active means well fitted cell-killing curve with a large enough effect; inconclusive means small, poorly fitted or top-dose-only effect, or effect the other way; inactive means no such curve, though single readings can be large or run the other way.
Potency means the concentration at half of the fitted maximal effect.

The nature of the first assay: Quantitative High-Throughput drug screen in 47 multiple myeloma cell lines against the NCATS MIPE library collection: KMS27_JCRB cell viability assay (AID 1918970). Further: nearly all actives have a fitted effect of over 30% in size. The note with it: KMS27 myeloma cells, CellTiter-Glo ATP viability, 48 h; series mostly up to 45.8 µM; viability (% of DMSO): at the top concentration. The gist of the method:
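CellTiter-Glo luminescence after 48 h drug exposure at 37 °C; 500 cells/well, 1536-well format, pin-tool compound addition; DMSO = 100%, media-only = 0% viability.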
For orientation: ATP-based viability assays read luminescence as a measure of living cells.
As to `CCN(CC)CCn1c(=O)c(Cc2ccc(OC)cc2)nc2ccccc21`, the Potency was 10.5 µM (active).
`CNS(=O)(=O)Cc1ccc2[nH]cc(CCN(C)C)c2c1`: the “viability (% of DMSO)” value is 98.3%.
For `CCCOc1ccc(C(=O)OCCN(CC)CC)cc1N`, the “viability (% of DMSO)” value was 105%.
Take `CC(C)NCC(O)c1ccc(NS(C)(=O)=O)cc1` (configuration not stated): the “viability (% of DMSO)” value is 128%.
`C[C@@H]1C[C@H]2[C@@H]3CCC4=CC(=O)C=C[C@]4(C)[C@@]3(Cl)[C@@H](O)C[C@]2(C)[C@@]1(OC(=O)c1ccco1)C(=O)CCl`: the Potency is 10.5 µM (active).
With `Nc1ccc(S(=O)(=O)Nc2ccccn2)cc1`, the “viability (% of DMSO)” value was 138%.
Still for that read-out and setting: the value for `O=C(O)C1CCCN(CCC=C(c2ccccc2)c2ccccc2)C1` (configuration not stated) was 121%; that for `CN(Cc1cc(Br)cc(Br)c1N)C1CCCCC1` was 133%.
Turning to `CN(C)CCc1c[nH]c2ccc(CS(=O)(=O)N3CCCC3)cc12`, the Potency was 23.5 µM (active).
`CC[C@H](NC(C)C)[C@H](O)c1ccc(O)c2[nH]c(=O)ccc12`: the “viability (% of DMSO)” value was 113%.
Still for that read-out and setting: the value for `CC(C)C1CCC(C(=O)N[C@H](Cc2ccccc2)C(=O)O)CC1` (some centres not stated) was 111%; that for `CC1=NN(c2ccccc2)C(=O)C1` was 151%.
Turning to `O=NN(CCCl)C(=O)NC1CCCCC1`, the “viability (% of DMSO)” value was 120%.
Take `O=P(O)(O)C(O)(Cc1cccnc1)P(=O)(O)O`: the “viability (% of DMSO)” value is 131%.
On to `Nc1nc(N)nc(-c2cc(Cl)ccc2Cl)n1`, for which the “viability (% of DMSO)” value was 103%.
The same measure, in the same setting: the value for `N[C@@H](C(=O)N[C@@H]1C(=O)N2C(C(=O)O)=C(Cl)CS[C@H]12)c1ccccc1` was 107%.
`CCOC(=O)c1ccc(C#Cc2ccc3c(c2)C(C)(C)CCS3)nc1`: the “viability (% of DMSO)” value is 117%.
As to `COc1ncnc(NS(=O)(=O)c2ccc(N)cc2)c1OC`, the “viability (% of DMSO)” value was 92.5%.

The next assay in a line: Quantitative High-Throughput drug screen in 47 multiple myeloma cell lines against the NCATS MIPE library collection: KMS12BM_JCRB cell viability assay (AID 1918971). Further: nearly all actives have a fitted effect of over 35% in size. The conditions noted are these: KMS12BM myeloma viability, CellTiter-Glo ATP, 48 h; series mostly up to 45.8 µM; viability, % of DMSO: at the top concentration. An outline of the steps: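 Luminescent ATP measurement with CellTiter-Glo gives viability, scaled between DMSO-only wells (100%) and media-only wells (0%). Cells, 500 per well, faced library compounds for 48 hours at 37C.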
Consider `CCN(CC)CCn1c(=O)c(Cc2ccc(OC)cc2)nc2ccccc21`, for which the “viability, % of DMSO” value was 127%.
Still for that read-out and setting: under `CNS(=O)(=O)Cc1ccc2[nH]cc(CCN(C)C)c2c1` stands 155%; under `CC(C)NCC(O)c1ccc(NS(C)(=O)=O)cc1` (configuration not stated), 128%.
Turning to `C[C@@H]1C[C@H]2[C@@H]3CCC4=CC(=O)C=C[C@]4(C)[C@@]3(Cl)[C@@H](O)C[C@]2(C)[C@@]1(OC(=O)c1ccco1)C(=O)CCl`, the Potency was 18.7 µM (active).
Consider `O=C(NCC1CN(c2ccc(N3CCOCC3=O)cc2)C(=O)O1)c1ccc(Cl)s1` (configuration not stated), for which the “viability, % of DMSO” value is 106%.
With `CCCCCCNC(=O)n1cc(F)c(=O)[nH]c1=O`, the Potency is 4.69 µM (active).
With `CCOC(=O)c1ccc(OC(=O)CCCCCN=C(N)N)cc1`, the “viability, % of DMSO” value is 183%.
As to `COC(=O)Nc1nc2ccc(C(=O)c3ccccc3)cc2[nH]1`, the Potency is 1.48 µM (active).
For the compound `CN(C)CCc1c[nH]c2ccc(CS(=O)(=O)N3CCCC3)cc12`, the “viability, % of DMSO” value is 134%.
On the same count and under the same terms, under `CC(C(=O)O)c1ccc2c(c1)CC(=O)c1ccccc1S2` (configuration not stated) stands 143%.
With `CC[C@H](NC(C)C)[C@H](O)c1ccc(O)c2[nH]c(=O)ccc12`, the Potency was 0.0235 µM (active).
For `C[C@@H]1CN(c2c(F)c(N)c3c(=O)c(C(=O)O)cn(C4CC4)c3c2F)C[C@H](C)N1`, the “viability, % of DMSO” value was 255% [at 23.2 µM].
In the case of `O=NN(CCCl)C(=O)NC1CCCCC1`, the “viability, % of DMSO” value was 261%.
Regarding `CO[C@@H]1[C@@H](OC(N)=O)[C@@H](O)[C@H](Oc2ccc3c(O)c(NC(=O)c4ccc(O)c(CC=C(C)C)c4)c(=O)oc3c2C)OC1(C)C`, the Potency was 2.96 µM (active).
`Cc1nnc(C(=O)NC(C)(C)c2nc(C(=O)NCc3ccc(F)cc3)c(O)c(=O)n2C)o1`: the “viability, % of DMSO” value was 130%.
On to `Nc1nc(N)nc(-c2cc(Cl)ccc2Cl)n1`, for which the “viability, % of DMSO” value is 106%.
Take `CN1CCCC(n2nc(Cc3ccc(Cl)cc3)c3ccccc3c2=O)CC1` (configuration not stated): the Potency is 4.18 µM (active).
Regarding `COc1ncnc(NS(=O)(=O)c2ccc(N)cc2)c1OC`, the “viability, % of DMSO” value was 139%.
Regarding `CC(C)Cn1cnc2c(N)nc3ccccc3c21`, the Potency is 14.8 µM (active).
